Experimental findings from PubChem BioAssay AID1259240 (Keith Lab, Institute of Cancer Science, University of …, 2017) are described below.

A number with no mark means an inactive call. Activity calls are given as the source filed them. Cut-off read from the data, not from the text of the source: active = fold change mostly below about -2 (no sharp cut-off); inactive = mostly above about -1.8.

The assay is described as follows: modulation of TERT promoter-driven luciferase – cell-based, luciferase reporter, human, primary screen (AID 1259240). The settings on record: A2780 TERT promoter luciferase reporter, 16 h; at 20 µM, fold versus average of vehicle-only wells.
In the case of `Cc1cc(C)cc(N2CN=c3s/c(=C4\C(=O)Nc5ccccc54)c(=O)n3C2)c1`, the fold change is -1.15.
The same measure, in the same setting: for `CCc1cccc(Nc2nc3ccccc3n3cnnc23)c1` the value was -4.16 (active); for `Brc1c(C[n+]2ccccc2)nc2ccccn12`, -1.91.
Consider `CCOC(=O)C1=C(CS(=O)(=O)c2ccc(Cl)cc2)NC(=O)NC1c1ccc(F)cc1` (stereo not given), for which the fold change is 1.41.
On the same count and under the same terms, for `CCOC(=O)N1CCC(Nc2c(N3CCCCC3C)c(=O)c2=O)CC1` (stereo not given) the value was 1.02; for `Cc1ccccc1-c1nc(CSCC(=O)O)c(C)o1`, -1.01.
Same read-out and setting: for `O=C(ON=C1CCCC1)c1sc2ccccc2c1Cl` the value was -1.7.
Turning to `CC(C)(C)OC(=O)CN1C(=O)c2ccccc2S1(=O)=O`, the fold change was 1.98.
Still for that read-out and setting: for `CSc1ccc(CCNc2ccc3nnc(-c4ccccc4)n3n2)cc1` the value was 1.07.
As for `c1nc(N2CCOCC2)c2sc3nc(N4CCOCC4)c4c(c3c2n1)CCCC4`, the fold change was -1.09.
Consider `NC(=O)C1CCN(C(=O)N2c3ccccc3Sc3ccccc32)CC1`, for which the fold change was -2.9 (active).
The same measure, in the same setting: for `CCCC1=NN2C(=N)/C(=C\c3ccc(SCc4ccco4)o3)C(=O)N=C2S1` the value was -1.68.
Still for that read-out and setting: the figure for `CC(C)CCSc1nc(-c2ccc([N+](=O)[O-])cc2)nc2c1c(=O)n(C)c(=O)n2C` is 1.2.
The same measure, in the same setting: for `Clc1ccc(CNc2ncnc3nc[nH]c23)cc1` the value was 2.09 (active).
In the case of `Cc1noc(C(=O)NCC(C)C)c1Cl`, the fold change was -1.74.
Same read-out and setting: for `c1ccc2c(c1)OCC(CNc1nnc(Cc3ccncc3)c3ccccc13)O2` (stereo not given) the value was -1.37.
On the same count and under the same terms, for `CC(C)C(NS(=O)(=O)c1cccc2nsnc12)C(=O)NC1CCCCC1C` (stereo not given) the value was -1.42; for `Cc1cc(C)c(Cn2c3ccccc3c3cnn(CC(=O)NCC4CCCO4)c(=O)c32)c(C)c1` (stereo not given), -1.24.
The same measure, in the same setting: the figure for `CCc1ccc2nc(Nc3nccc(C)n3)nc(C)c2c1` is 1.83; for `COc1cccc(CNc2nc3ccccc3n3cnnc23)c1` it is 1.12; for `Cc1ccccc1Cn1nc(C)c(NC(=O)c2cc(C3CC3)on2)c1C` it is -1.04.
Regarding `O=C(CCCCn1c(=O)[nH]c2ccsc2c1=O)NCCc1c[nH]c2ccccc12`, the fold change was -2.16 (active).
In the case of `O=C(CSc1ncnc2ccccc12)Nc1cccc(F)c1`, the fold change is 1.32.
Still for that read-out and setting: for `Cc1ccc(C2CC(=O)Nc3cc4c(cc32)OCCO4)cc1Br` (stereo not given) the value was -1.14; for `COc1ccc2oc(=O)c(S(=O)(=O)c3ccc(C(C)C)cc3)cc2c1`, 1.21; for `O=C(CCC(=O)NC1CCCC1)NNc1nc2ccccc2c2nc(-c3ccccc3)nn12`, -1.47.
The same measure, in the same setting: the figure for `CCOC(=O)c1c(CN2CCOCC2)oc2ccc(OC)cc12` is -1.29.
The same measure, in the same setting: the figure for `COc1cccc(N=c2oc3c(OC)cccc3cc2S(=O)(=O)c2ccccc2)c1` is -1.92; for `CCOC(=O)c1c(C)n(C)c2ccc(OCC(O)CN3CCCCC3C)cc12` (stereo not given) it is -2.14 (active); for `CCN(CC)CCNc1nc2c(c(=O)[nH]c(=O)n2C)n1CCCc1ccccc1` it is -2.06 (active).
Consider `O=C(CSc1nc2sc3c(c2c(=O)[nH]1)CCCC3)N1CCOCC1`, for which the fold change was -4.39 (active).
Still for that read-out and setting: for `CCOC(=O)c1ccc(-c2c(C(F)(F)F)oc3cc(O)c(CC)cc3c2=O)o1` the value was -2.58 (active).
Turning to `CCOC(=O)C1=C(CS(=O)(=O)c2ccccc2)NC(=O)NC1c1cc(OC)c(OC)cc1OC` (stereo not given), the fold change is 1.83.
The same measure, in the same setting: the figure for `COc1ccc(S(=O)(=O)n2cnc3ccccc32)c(C)c1` is -1.08; for `CCC(=O)Nc1nc2nc(C(C)(C)C)cc(=O)n2[nH]1` it is -1.74.
Same read-out and setting: for `CC(C)CNC(=O)CSc1nc(-c2cccs2)cc(C(F)(F)F)n1` the value was -2.24 (active); for `CC(C)CCNS(=O)(=O)c1ccc2c(c1)n(C)c(=O)c(=O)n2C`, 1.28; for `COc1cc(/C=C2\SC(N3CCN(C)CC3)=NC2=O)cc(OC)c1OC`, -1.05.
In the case of `O=C(Cc1ccc(NC2=NC3CS(=O)(=O)CC3S2)cc1)N1CCc2ccccc2C1` (stereo not given), the fold change is 1.1.
Consider `CC1=C(C(=O)Nc2ccccc2)C(c2ccccn2)n2nc(CCCO)nc2N1` (stereo not given), for which the compound was called inactive.
